Bioassay records (PubChem BioAssay)
ALDH1A1 inh – qHTS Assay for Inhibitors of Aldehyde Dehydrogenase 1 (ALDH1A1); 7.3% of 220,000 active; Purified ALDH1A1, NADH fluorescence, propionaldehyde substrate; AID 1030, 2008; Potency, µM (doses to about 75.3 µM), actives largely listed as inhibitors
Target sequence (P00352 whole entry, looked up): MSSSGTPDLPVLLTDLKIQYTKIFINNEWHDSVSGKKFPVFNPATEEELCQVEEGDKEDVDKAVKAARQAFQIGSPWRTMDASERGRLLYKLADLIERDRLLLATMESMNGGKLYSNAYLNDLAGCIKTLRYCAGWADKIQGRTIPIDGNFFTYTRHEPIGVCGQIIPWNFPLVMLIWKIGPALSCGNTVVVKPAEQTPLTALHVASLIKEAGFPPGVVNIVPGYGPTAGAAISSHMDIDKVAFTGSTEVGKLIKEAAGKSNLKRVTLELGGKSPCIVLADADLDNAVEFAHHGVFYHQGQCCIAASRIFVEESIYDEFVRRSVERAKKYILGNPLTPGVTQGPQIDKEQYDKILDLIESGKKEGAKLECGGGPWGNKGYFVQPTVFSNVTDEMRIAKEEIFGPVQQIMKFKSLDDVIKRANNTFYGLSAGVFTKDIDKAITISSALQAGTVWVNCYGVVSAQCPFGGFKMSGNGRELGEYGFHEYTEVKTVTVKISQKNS
PNC inhibitor – High Content Assay for Compounds that inhibit the Assembly of the Perinucleolar Compartment; AID 2417, 2010; activity change (PNC), negative = inhibition, % at 10 µM; 3.1% of 140,000 active; PC3M PTB-GFP, PNC prevalence imaging, 16 h; hits give low values;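 active means readout at or below -70, meaning at least 70% loss of cells showing the perinucleolar compartment, a nuclear body marking cancer cells; inconclusive means readout between -30 and a set limit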
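PC3M cells stably expressing PTB-GFP, 750–1000 cells/well, treated 16 h at 37 °C with compound (23 nl of library stock), in duplicate. After paraformaldehyde fixation and Hoechst stain, imaged at 20x; PNC prevalence scored by image analysis.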
HPGD block – qHTS Assay for Inhibitors of HPGD (15-Hydroxyprostaglandin Dehydrogenase); 15-hydroxyprostaglandin dehydrogenase [NAD(+)] (Homo sapiens), P15428; Potency, µM, most hits filed as inhibitors; AID 894, 2007; 4.3% of 150,000 active; purified HPGD, NADH fluorescence kinetic, PGE2 substrate
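NADH formation kinetics: reaction with 30 uM PGE2 and 1 mM NAD+ (final), 20 nM enzyme, Tris-HCl pH 8 with Tween 20, after 15 min compound preincubation at room temperature. Fluorescence change, last versus first of five reads.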
Large screens that a line does not name were inactive. Rows were chosen to be rich in hits. Some 11% of all compounds tested hit in one or more screens of this group. Unless noted, the call rests on the fitted dose curve; in most records, active means well fitted inhibition curve with a large enough effect (not every such curve was filed as active); inconclusive means small, poorly fitted or top-dose-only effect, or another doubt; inactive means no such curve, though single readings can be large or run the other way.

Cc1ccc(S(=O)(=O)CCC(=O)OCC(=O)NCc2ccc(Cl)cc2)cc1	none (no result: PNC inhibitor, HPGD block)
Cc1ccc(C2=NN3C(C2)c2ccccc2OC32C(=O)Nc3ccccc32)cc1 (centres undefined)	ALDH1A1 inh inconclusive
CC1CCCCN1S(=O)(=O)c1ccc(C(=O)Nc2sccc2C(N)=O)cc1 (centres undefined)	ALDH1A1 inh 14µM, PNC inhibitor inconclusive, HPGD block 28µM
O=C1COc2ccc(C(=O)COC(=O)CNC(=O)C3CCCCC3)cc2N1	none (no result: PNC inhibitor, HPGD block)
CC1CCCCN1c1nnc(NC(=O)c2cc(-c3ccc(Br)cc3)on2)s1 (centres undefined)	ALDH1A1 inh inconclusive
O=C(OCc1csc(Nc2ccccc2)n1)c1ccc(Cl)cc1	none
CC(C)(C)C1=CC=C(C(C)(C)C)C(=O)C1=O	ALDH1A1 inh 1.6µM (no result: PNC inhibitor, HPGD block)
CC(C)NC(=O)CN(C(=O)CCC(=O)Nc1ccccn1)c1ccc(F)c(Cl)c1	none
Cc1nc(SCc2ccc(C(=O)O)cc2)nc2c1CCCC2	none (no result: PNC inhibitor, HPGD block)
COC(=O)CSc1nnnn1-c1ccccc1	none
COc1ccc(OC)c(CCNC(=O)CS(=O)(=O)Cc2nc(-c3ccccc3C)oc2C)c1	ALDH1A1 inh inconclusive
CCCCCC(C)n1[nH]c(=O)cc1N (centres undefined)	none
N#Cc1ccc(NC(=S)NC(=O)CCc2ccc(S(=O)(=O)N3CCOCC3)cc2)cc1	ALDH1A1 inh 16µM (no result: PNC inhibitor, HPGD block)
c1csc(CSc2nc3ccccc3s2)c1	ALDH1A1 inh inconclusive
Cc1ccc(N2C(=O)[C@@H]3[C@H](C2=O)C2c4ccccc4C=NN2[C@@H]3C(=O)c2ccc(Cl)cc2)cc1 (some centres undefined)	PNC inhibitor inconclusive
CCOC(=O)c1nnn(-c2nonc2N)c1COc1ccccc1	ALDH1A1 inh inconclusive
CCCCC(=O)NC(NC(=S)N1CCOCC1)C(Cl)(Cl)Cl (centres undefined)	ALDH1A1 inh 11µM, PNC inhibitor inconclusive
Cc1c(N=Nc2ccc(O)cc2)c(=O)n(-c2ccccc2)n1C	none (no result: PNC inhibitor, HPGD block)
CC1CCN(CC(O)COCCC23CC4CC(CC(C4)C2)C3)CC1 (centres undefined)	none
CCOC(=O)CSc1nc(N)c(C#N)c(-c2ccc(OC)cc2)c1C#N	ALDH1A1 inh inconclusive (no result: HPGD block)
COc1ccc(/C=C/C2=CC(C)(C)NC(=S)N2)cc1OC	ALDH1A1 inh 7.94µM (no result: PNC inhibitor, HPGD block)
CCC(C(=O)Nc1ccsc1C(=O)OC)c1ccccc1 (centres undefined)	ALDH1A1 inh 11µM (no result: PNC inhibitor, HPGD block)
O=C(Nc1ccc(Cl)cc1)C1CC(=O)n2c(nc3ccccc32)N1 (centres undefined)	none (no result: PNC inhibitor, HPGD block)
CSc1nc(N)c2ncn([C@@H]3O[C@H](COP(=O)(O)OP(=O)(O)OP(=O)(O)O)[C@H](O)[C@H]3O)c2n1	none (no result: PNC inhibitor)
COc1ccc(CNC(=O)COC(=O)CCOc2ccccc2)cc1	ALDH1A1 inh inconclusive
COc1ccc(N2CCN(C(=O)c3cccc(Cn4cc(Cl)cn4)c3)CC2)cc1	PNC inhibitor -112
CC(C#N)On1c(SC(C)C#N)nc2ccccc2c1=O (centres undefined)	ALDH1A1 inh 16µM
Cc1ccc(CCC(=O)Nc2nccs2)o1	ALDH1A1 inh inconclusive, HPGD block 28µM
CCOC(=O)C1=C(O)/C(=C\c2cccs2)N=C1C	none
CCc1ccc(NC(=S)NCc2cccnc2)cc1	none (no result: PNC inhibitor, HPGD block)
O=C(CCC(=O)OCc1ccc([N+](=O)[O-])cc1)Nc1ccccc1Cl	none (no result: PNC inhibitor, HPGD block)
Cc1c(-c2ccc(O)cc2)nn(-c2ccc(O)cc2)c1-c1ccc(OCCN2CCCCC2)cc1	ALDH1A1 inh inconclusive (no result: PNC inhibitor)
O=C(O)CCCC[C@H]1SC[C@H]2NC(=O)N[C@@H]21	none (no result: PNC inhibitor)
O=C(O)CCCCCNC(=O)c1ccccc1	none
COc1ccccc1NC(=O)c1ccc(-c2ccc(Br)cc2)o1	ALDH1A1 inh inconclusive, HPGD block inconclusive
OC1CCNC(=S)N1c1ccccc1 (centres undefined)	none (no result: PNC inhibitor, HPGD block)
Nc1nn2c(C(F)(F)F)cc(=O)[nH]c2c1N=Nc1cccc(F)c1	none (no result: PNC inhibitor, HPGD block)
Cc1cc2oc(=O)cc(CN3CCC(C)CC3)c2cc1Cl	ALDH1A1 inh 20µM
